Data taken from PubChem BioAssay AID1903 (Southern Research Specialized Biocontainment Screening …, 2009).
Where “and” joins values, the source holds several entries; their conditions need not be identical. Equal values may be shown once. The campaign covered roughly 310,000 compounds. About 1,200 (0.39%) were called active. How the calls were made is not given here. These entries were drawn from the full list. Measured potencies and affinities stand elsewhere.

What follows are compounds tested against Large T antigen (Simian virus 40) (UniProt P03070) (assay: SV40 large T antigen inhibitors, biochemical (AID 1903)). Conditions: SV40 large T antigen ATPase/helicase inhibition assay; at 20 µM; active compounds read high.
Chain of Large T antigen (Simian virus 40) (P03070 whole entry, looked up): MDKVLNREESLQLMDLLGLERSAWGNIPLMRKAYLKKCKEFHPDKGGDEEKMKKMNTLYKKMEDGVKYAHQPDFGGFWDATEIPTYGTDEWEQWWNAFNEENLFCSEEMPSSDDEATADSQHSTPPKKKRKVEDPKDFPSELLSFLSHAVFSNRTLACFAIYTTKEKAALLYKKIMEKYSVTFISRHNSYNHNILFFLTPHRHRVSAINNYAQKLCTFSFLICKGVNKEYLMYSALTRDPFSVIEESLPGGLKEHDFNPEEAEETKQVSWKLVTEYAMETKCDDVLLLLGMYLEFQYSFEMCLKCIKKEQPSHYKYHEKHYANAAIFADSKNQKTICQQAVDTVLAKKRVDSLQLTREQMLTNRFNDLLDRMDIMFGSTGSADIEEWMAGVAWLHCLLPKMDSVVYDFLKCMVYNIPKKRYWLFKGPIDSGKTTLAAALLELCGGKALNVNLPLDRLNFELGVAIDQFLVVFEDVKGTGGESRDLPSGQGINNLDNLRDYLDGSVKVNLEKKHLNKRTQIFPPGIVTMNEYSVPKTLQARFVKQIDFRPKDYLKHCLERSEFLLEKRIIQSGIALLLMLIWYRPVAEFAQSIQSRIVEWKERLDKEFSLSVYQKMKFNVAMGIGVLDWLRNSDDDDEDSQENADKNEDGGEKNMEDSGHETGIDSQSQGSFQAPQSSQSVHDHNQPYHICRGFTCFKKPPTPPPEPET

inhibition, inactive:
Nc1nc(Nc2ccccc2Cl)cc(=O)[nH]1 10.8%
COCn1c(-c2ccc(OC)c(OC)c2)nc2ccccc21 3.62%
O=C1CS/C(=N\N=C\c2ccco2)N1c1ccccc1 31.1%
COc1ccc2cc(S(=O)(=O)n3cnc(C)c3)ccc2c1 3.48%
CCN(CC)c1ccc(/C=N/NC(=O)CN2CCCc3ccccc32)cc1 13.9%
COc1ccc(N2CCN(C(=S)Nc3ccccc3)CC2)cc1 17.3%
COc1ccc(N2CC(NC(=O)N3CCN(c4ccccc4)CC3)CC2=O)cc1 (configuration not stated) 21.7%
CCN1CCN(C(=O)NC2CC(=O)N(c3ccc(OC)cc3)C2)CC1 (configuration not stated) 24.6%
CNC(=S)N1CCN(c2cccc(OC)c2)CC1 -1.1%
CCC(Sc1nc(N)c(NC(=O)c2ccc(OC)cc2)c(=O)[nH]1)C(=O)O (configuration not stated) 7.11%
Cc1cc(NC(=O)CSc2nc(N)c(NC(=O)c3ccc(F)c(F)c3)c(=O)[nH]2)no1 5.69%
N#CC(C#N)=C1c2cc(S(N)(=O)=O)ccc2-c2ccc(S(N)(=O)=O)cc21 3.73%
N=C1/C(=C\c2ccc(OCc3ccccc3)cc2)C(=O)N=C2SC(N3CCCC3)=NN12 10.7%
O=c1[nH]c(CSc2nnc(-c3ccccc3)n2-c2ccccc2)nc2ccccc12 3.3%
COc1cccc(C(=O)NCC(=O)N2CCC3(CC2)NCCc2[nH]cnc23)c1OC 28.6%
O=C(CSc1nc(-c2ccco2)cc(C(F)(F)F)n1)Nc1ccccc1C(F)(F)F 13.3%
O=C(O)C1CC(=O)N(c2ccc(OCc3c(F)cccc3Cl)cc2)C1 (configuration not stated) 1.79%
Cc1ccc(-c2oc3ncnc(N)c3c2-c2ccc(C)cc2)cc1 5.86%
COc1ccc(-c2oc3ncnc(N)c3c2-c2ccccc2)cc1 5.94%
Cc1cc(NC(=O)CSc2nc3ccccc3n2CC(=O)N2CCC(C)CC2)no1 -5.11%
NC1=NC(=O)C2(COC(c3ccncc3)OC2)S1 (configuration not stated) 3.62%
CC(C)CSc1nc2ccccc2n1CC(=O)O 9.25%
CC(=O)N1C(=O)N(C(C)=O)C2C1N(C(C)=O)C(=O)N2C(C)=O (configuration not stated) 5.35%
O=C1CCCN=C(Nc2ccc(F)c(Cl)c2)S1 9.56%
CN1CCN(/C=C2\SC(=S)NC2=O)CC1 5.4%
CN1C(=O)/C(=C\C=C2/CCCN2C)N(C)C1=S 17.1%
COc1ccc(-c2cc(C(=O)Nc3cccc(Cl)c3)no2)cc1 7.5%
O=C(COc1ccc(F)cc1)Nc1cc(S(=O)(=O)N2CCCCC2)ccc1N1CCCCC1 16%
N#CC1=C2SCN(c3ccc(F)cc3)CN2C(=O)CC1c1cccc(F)c1 (configuration not stated) 35.6%
N#CC1=C2SCN(Cc3ccco3)CN2C(=O)CC1c1ccccc1F (configuration not stated) 21.6%
N#CC1=C2SCN(Cc3ccccc3)CN2C(=O)CC1c1ccccc1F (configuration not stated) 35.3%
CCc1ccccc1N1CSC2=C(C#N)C(c3ccccc3F)CC(=O)N2C1 (configuration not stated) 54.3% and 27%
N#CC1=C2SCN(Cc3ccco3)CN2C(=O)CC1c1cccc2ccccc12 (configuration not stated) 24.4%
N#CC1=C2SCN(c3ccccc3)CN2C(=O)CC1c1c(Cl)cccc1Cl (configuration not stated) 33.9%
COc1ccccc1Nc1nc(NCCO)nc(N)c1[N+](=O)[O-] 7.82%
COc1ccc(-c2cc(-c3n[nH]c(=S)n3-c3ccccc3OC)[nH]n2)cc1 32.3%
O=c1cc(-c2ccccc2)nc(N2CCN(Cc3ccc4c(c3)OCO4)CC2)[nH]1 9.11%
O=C(N/N=C/c1cccnc1)c1cccc(N2CCCC2=O)c1 0.45%
Cn1cccc1Cc1nnc(SCC(=O)NCCc2ccccc2)n1C -0.6%
COc1ccc(NC2CCCN(C(=O)c3ccc4nccnc4c3)C2)cc1OC (configuration not stated) 32.5%
Cc1ccc(NC2CCCN(C(=O)c3c(C)noc3C)C2)cc1C (configuration not stated) 21.2%
COC(=O)c1cccc(C(=O)N2CCCC(Nc3ccc4c(c3)OCCO4)C2)c1 (configuration not stated) 29.8%
COc1ccc(C(=O)N2CCCC(Nc3ccc(F)cc3)C2)c(OC)c1 (configuration not stated) 12%
COc1ccc(NC2CCCN(C(=O)c3ccc4nc(C)c(C)nc4c3)C2)cc1OC (configuration not stated) 26.4%
Cc1noc(C)c1C(=O)N1CCCC(Nc2ccc(C(C)C)cc2)C1 (configuration not stated) -5.88%
CC(C)c1ccc(NC2CCCN(C(=O)c3ccco3)C2)cc1 (configuration not stated) 19.6%
COc1ccc(OC)c(C(=O)N2CCCC(Nc3ccc(F)cc3)C2)c1 (configuration not stated) 23%
COc1ccc(-n2cnc3cc(C(=O)NCC4CCCO4)ccc32)cc1 (configuration not stated) 3.91%
CN(C)CCCN(C(=O)c1ccco1)c1nc2ccc(F)cc2s1 7.29%
C(=N\N1CCN(c2ccccc2)CC1)/c1ccccc1 8.2%
COC(=O)[C@@H]1C[C@H]2CC[C@H](O)C[C@H]2N1Cc1ccc(Cl)cc1 8.58%
N#Cc1c(/N=C/c2ccc(-c3ccccc3C(=O)O)o2)sc2c1CCCC2 13.3%
CCOC(=O)C1CCN(C(=O)CCNC(=O)c2cc(OC)c(OC)c(OC)c2)CC1 4.64%
CCOC(=O)CSc1nnc(NC(=O)c2ccco2)s1 -8%
Cc1ccc(N(CC(=O)NCC2CCCO2)C(=O)Cn2nnc(-c3cccs3)n2)cc1 (configuration not stated) 24.6%
Cc1ncc(CN2CCC(CO)(Cc3ccccc3)CC2)s1 2.75%
COc1ccc(NC2CCCN(C(=O)c3ccc(C(C)=O)cc3)C2)cc1 (configuration not stated) 46.3%
COc1ccc(NC2CCCN(C(=O)c3ccncc3)C2)cc1 (configuration not stated) 51.8%
O=C(Nc1cccnc1)/C(N=Nc1c(Cl)cccc1Cl)=C(\O)c1ccccc1 0.28%
C/C(=N\NC(=O)CC#N)c1cc2ccc(O)cc2oc1=O 21.8%
C/C(=N/NC(=O)c1ccncc1)c1cc2ccc(O)cc2oc1=O 12.9%
CCc1noc(C)c1C(=O)N1CCN(S(=O)(=O)c2c(C)c(C)cc(C)c2C)CC1 5.1%
O=C(O)c1ccccc1C(=O)c1cccc2ccccc12 8.24%
O=C(O)CCC(=O)c1cccc2ccccc12 6.26%
CS(=O)(=O)N1CCCC(C(=O)N2CCN(c3cccc(Cl)c3)CC2)C1 (configuration not stated) 9.69%
COc1ccccc1NC(=S)N(CCCN1CCOCC1)Cc1ccccn1 12.9%
CSc1nc2ccc(S(=O)(=O)N3CCCCC3)cc2s1 4.61%
Cc1nc2ccc(S(=O)(=O)N3CCCCC3)cc2s1 2.61%
COc1ccc(NC(=O)CC2C(=O)N(c3ccc(F)cc3)C(=S)N2NC(=O)c2ccc(Cl)cc2)cc1 (configuration not stated) 8.76%
CCCOc1ccc(C(=O)Nc2ccc(N(C)C)cc2)cc1 32%
O=C(Nc1ccc(Br)cc1)c1cccc(N2C(=O)CCC2=O)c1 7.57%
COc1cc(C(=O)Nc2ccncc2)cc(OC)c1OC 5.76%
O=C(Nc1ccccc1)c1cccc(N2C(=O)CCC2=O)c1 5.21%
CC(C)Oc1ccc(NC(=O)c2ccncc2)cc1 3.7%
COc1cc(C(=O)Nc2ccc(Nc3ccccc3)cc2)cc(OC)c1OC 12.4%
CN(C)c1ccc(NC(=O)c2ccc3nsnc3c2)cc1 18.4%
O=C(Nc1ccc(F)cc1)c1ccc2nc[nH]c2c1 7.49%
COc1ccc(-c2cc(=O)c3cc(OC)c(OC)cc3[nH]2)cc1 3.81%
Cc1ccc(/C=C(\NC(=O)c2ccccc2)C(=O)NCC2CCCO2)o1 (configuration not stated) 6.08%
O=C(COc1ccc(C(=O)c2ccccc2)cc1)NC1CCCCCC1 -8.94%
NC(N)=Nc1nc2ccc(Cl)cc2c(=O)[nH]1 11.5%
COc1ccc(NC(=O)/C=C/c2ccc(OC(F)F)cc2)cn1 9.9%
COc1ccc(N2CCN(C(=O)CN3C(=O)NC(c4ccc(OC)cc4)(c4ccc(OC)cc4)C3=O)CC2)cc1 6.64%
Cc1cc(=O)n(CC=C(Cl)Cl)c2ccccc12 -7.91%
NC(=S)N/N=C/c1ccccc1 13%
NC(=S)NN=C1c2ccccc2-c2ccccc21 7.35%
CC(=O)Nc1ccc(NC(=O)CS(=O)(=O)c2cn(CC(=O)N3CCCC3)c3ccccc23)cc1 14%
Cc1ccc(-n2nc(C)c(NC(=O)CCl)c2C)cc1 9.64%
CC(C)CCNC(=O)c1cccc(S(=O)(=O)N2CCc3ccccc32)c1 11.5%
COC(=O)c1c(NC(=O)COC(=O)c2ccccn2)sc(C)c1C 11.7%
COc1cc(-c2nnc(SCc3ccccc3Cl)o2)cc(OC)c1OC 4.19%
COc1cc(-c2nnc(SCc3cc(=O)oc4cc(C)ccc34)o2)cc(OC)c1OC 0.12%
COc1ccccc1-c1nc2c(c(SCC(=O)N3CCCCC3)n1)Cc1c(CO)cnc(C)c1O2 4.68%
Cc1sc2ncn(CC(=O)NCc3ccccn3)c(=O)c2c1S(=O)(=O)N1CCOCC1 -0.92%
Nn1c(SCC(=O)N2CCCCCC2)nnc1-c1ccncc1 2.98%
Cc1ccc([C@@H]2CC=C(C(=O)O)[C@H](c3ccc(Cl)cc3)N2S(=O)(=O)c2ccc(C)cc2)cc1 21.6%
Cc1ccc(S(=O)(=O)N2[C@@H](c3ccccc3)C(C(=O)O)=CC[C@H]2c2ccc(Cl)cc2)cc1 17.2%
